In PubChem BioAssay AID485317 (Broad Institute, 2010):
The campaign covered roughly 290,000 compounds. About 11,000 (3.8%) were called active. The list comes from a sample in which actives are over-represented; it also holds similar structures and randomly drawn compounds. A number with no mark means an inactive call.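 How the source made its calls: active means mean replicate inhibition above about 79%, with every replicate also reaching it (limit read from the data); inconclusive means only one of the two criteria met; inactive means mean below limit and not every replicate reaching it.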

biological target: FAD-linked sulfhydryl oxidase ALR (Homo sapiens) (UniProt P55789); assay: ALR-catalysed DTT oxidation blockers – biochemical, H2O2 detection, HRP-luminol luminescence, single point, primary screen (AID 485317); conditions: purified ALR, active compounds read high, concentration not given here
Sequence (P55789 whole entry, looked up): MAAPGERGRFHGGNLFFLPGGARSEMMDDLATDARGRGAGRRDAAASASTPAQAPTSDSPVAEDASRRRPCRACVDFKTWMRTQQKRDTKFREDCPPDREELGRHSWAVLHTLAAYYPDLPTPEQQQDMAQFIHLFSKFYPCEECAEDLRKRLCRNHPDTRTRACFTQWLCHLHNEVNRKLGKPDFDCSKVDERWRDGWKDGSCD

Row | SMILES | inhibition
1 | O=C(CSc1ncn[nH]1)Nc1ccc(Br)cc1Br | -5.94%
2 | Cc1ccc(-c2cc(C(=O)N3CCc4ccccc4C3)no2)cc1 | -5.44%
3 | CCCc1cc(=O)[nH]c(SCC(=O)Nc2ccc(C(=O)Nc3ccccc3OC)cc2)n1 | -0.142%
4 | CC(Sc1ccccc1F)C(=O)Nc1cccc(S(=O)(=O)N2CCOCC2)c1 (centres undefined) | -3.71%
5 | COc1ccc(N2CCN(C(=O)CN3C(=O)COc4ccccc43)CC2)cc1 | 38%
6 | Cc1noc(C)c1NC(=O)Nc1cccc2c1O[C@H](CN(C)C(=O)Nc1ccccc1)[C@@H](C)CN([C@H](C)CO)C2=O | 1.38%
7 | Cc1ccc(-n2ncc3c(Nc4cccc(C(=O)O)c4)ncnc32)cc1 | 94% (active)
8 | Cc1cc(NC(=O)C(C)N2C(=O)c3ccccc3S2(=O)=O)no1 (centres undefined) | 3.27%
9 | COc1ccc(NS(=O)(=O)c2ccc(C)c(C(=O)N(C)Cc3ccc(OC)cc3OC)c2)cc1 | -17.9%
10 | Cc1c(C(C)CCCO)oc(=O)c2c1Oc1c(C)c(C(C)C[C@@H](C)O)oc(=O)c1C2 (some centres undefined) | -3.12%
11 | CC1(C)O[C@@H]2[C@H](O1)[C@@H](CO)O[C@H]2n1c(N2CCCCC2)nc2c(N)ncnc21 | 1.47%
12 | CCCCc1ccc(NS(=O)(=O)c2cccc(C(=O)N3CCCN(C)CC3)c2)cc1 | -4.55%
13 | Cc1ccc2nc(-c3ccncc3)cc(C(=O)Nc3ccncc3)c2c1 | -3.42%
14 | COc1ccccc1OCc1nc2ccccc2s1 | 2.66%
15 | O=C(COC(=O)c1cc(=O)[nH]c2ccccc12)NCc1cccc(Cl)c1 | 1.99%
16 | S=C(Nc1ccc(Br)cc1Cl)NC1CCN(Cc2ccccc2)CC1 | -0.861%
17 | CCc1ccc(NC2Nc3cc(C)nn3S2)cc1 (centres undefined) | 97.5% (active)
18 | Cc1c(C)n2c(SCC(=O)NC3CCCC3)nnc2[nH]c1=O | 2.18%
19 | O=C(CCl)NNc1cccc(Cl)n1 | 98.1% (active)
20 | O=C(CSc1nc2ccccc2s1)Nc1ccc(C(=O)O)cc1 | -1.73%
21 | O=C(CN1CCN(c2ccc(O)cc2)CC1)Nc1cc(S(=O)(=O)N2CCOCC2)ccc1Cl | 94.9% (active)
22 | Cc1occc1C(=O)N/N=C/c1ccc(-c2cccc([N+](=O)[O-])c2)o1 | -4.94%
23 | c1ccc(-c2cc(-c3ccccc3)[nH]n2)cc1 | -15.4%
24 | COC(=O)c1ccc(NC(=O)CSc2nnc(CNc3ccc(OC)cc3)n2C)cc1 | -7.45%
25 | O=C(Nc1ccc(C(F)(F)F)cc1)c1cccc(-n2cnnn2)c1 | -5.63%
26 | CCN(CC)CCCSc1nc2ccccc2s1 | -9.41%

Row | SMILES | inhibition
27 | CC(C)C1N=C2c3ccccc3N=C(SCC(=O)c3ccc(O)c(O)c3)N2C1=O (centres undefined) | 99.7% (active)
28 | CC(OC(=O)c1ccc(-n2cnnn2)cc1)C(=O)NCc1ccccc1 (centres undefined) | 0.686%
29 | C(=N/Nc1cc(N2CCOCC2)nc(N2CCOCC2)n1)/c1ccccc1 | 34.6%
30 | O=c1oc2ccc(C#CC3(O)CCCCC3)cc2cc1-n1cc(-c2ccsc2)nn1 | -6.77%
31 | COc1cc(/C=N/NC(=O)CNC(=O)c2ccncc2)ccc1OC(C)=O | 40.7%
32 | O=C(COc1ccc(Br)cc1F)NCC1(N2CCCCC2)CCCCC1 | 2.53%
33 | COc1ccccc1N1N=C(c2cccs2)CC1c1ccccc1 (centres undefined) | 97.2% (active)
34 | COc1ccc(-c2csc(NC(=O)COC(=O)c3ccc(Br)o3)n2)cc1 | 53.6%
35 | Cc1nc2cc(NCc3cccs3)ccc2n1C | 84% (active)
36 | O=c1cc(CO)oc(C(Nc2cccc([N+](=O)[O-])c2)c2ccccn2)c1O (centres undefined) | 94.5% (active)
37 | COc1ccc(-c2c(C#Cc3ccsc3)c3cc(-c4ccc(CN5CCOCC5)cc4)ccc3n2C)cc1 | -4.78%
38 | CCC(C)c1ccc(NC(=O)COC(=O)C2CCCC2)cc1 (centres undefined) | 0.804%
39 | CN(C(=O)CN1C(=O)/C(=C/c2ccc(Cl)cc2)SC1=S)C1CCS(=O)(=O)C1 (centres undefined) | -8.19%
40 | COc1ccc(C(=O)NC(=S)Nc2ccc(N3CCCC3)cc2)cc1OC | 2.05%
41 | C/C=C/c1ccc(OCC(=O)NNC(=O)CN(C)S(=O)(=O)c2ccc(C)cc2)c(OC)c1 | -17.6%
42 | CCc1nnc(NS(=O)(=O)c2ccc(N=Cc3c(C)[nH]n(-c4ccc(C)cc4)c3=O)cc2)s1 | 63.1%
43 | CCN(CC(=O)NCc1ccc(Cl)cc1)C(=O)c1c(C)noc1C | -1.1%
44 | CS(=O)(=O)N1CCN=C1SCc1ccc(F)cc1 | 98.4% (active)
45 | CCOC(=O)c1sc(NC(=O)C2CSC3(C)CCC(=O)N23)nc1C (centres undefined) | -0.227%
46 | O=C(NCc1ccco1)c1ccc([N+](=O)[O-])cc1Cl | -19%
47 | CC(=O)c1c(C)[nH]c(C(=O)COC(=O)c2cccs2)c1C | -7.6%
48 | COc1ccccc1NS(=O)(=O)c1ccc(C(=O)N2CCN(c3ccccc3O)CC2)cc1 | 30.3%
49 | Cc1cc(N2CCOCC2)nc(-c2ccc(Br)cc2)n1 | -3.64%
50 | Cc1ccc(F)cc1S(=O)(=O)Nc1cccc(C(=O)N2CCCC(C(N)=O)C2)c1 (centres undefined) | -5.56%
51 | Cc1ccccc1Nc1nc(-c2cccnc2)cs1 | 11.2%
52 | CCCCN1C(=O)/C(=C2/C=CC=CN2C)SC1=S | 99% (active)

Row | SMILES | inhibition
53 | S=c1[nH]nc(COc2ccccc2)n1-c1ccccc1 | 31.7%
54 | S=c1[nH]nc2c3c4c(sc3ncn12)CCCC4 | 97.9% (active)
55 | CC1CCCCC12NC(=O)N(CC(=O)OCc1c(F)cccc1Cl)C2=O (centres undefined) | 25.1%
56 | O=C(COc1ccc(F)cc1Br)NCC1COc2ccccc2O1 (centres undefined) | -3.27%
57 | COc1ccccc1C(=O)Nc1ccc(Nc2ccccc2)cc1 | -2.18%
58 | O=C1COc2ccc(C(=O)COC(=O)c3ccccc3Cl)cc2N1 | -5.15%
59 | Cc1nonc1C(=O)N/N=C/c1ccc(O)cc1 | 99.2% (active)
60 | O=C1c2ccccc2NC(c2ccc(-c3cccc(Cl)c3)o2)N1O (centres undefined) | 95.9% (active)
61 | c1ccc2c(CSCc3nc4ccccc4[nH]3)cccc2c1 | 98.7% (active)
62 | Nc1c(NCCc2ccccc2)c2ccccc2oc1=O | 98.8% (active)
63 | Cn1cc(Cl)c(C(=O)NNC(=S)Nc2cccc(Cl)c2)n1 | 89.2% (active)
64 | NC(=O)c1ccsc1NC(=O)COC(=O)COc1ccc(C=O)cc1 | 0.523%
65 | Cn1c(N)c(C(=O)COC(=O)c2cccc(S(=O)(=O)N3CCOCC3)c2)c(=O)n(C)c1=O | -2.97%
66 | COc1ccc(-c2cc(=O)c3c(O)cc(O[C@@H]4O[C@H](CO[C@@H]5O[C@@H](C)[C@H](O)[C@@H](O)[C@H]5O)[C@@H](O)[C@H](O)[C@H]4O)cc3o2)cc1O | 2.46%
67 | CN1C(=O)/C(=C\c2ccc(-c3ccccc3)o2)SC1=S | -6.32%
68 | CCOC(=O)[C@H]1[C@H]2COc3cc(OC)ccc3[C@@H]2N2C(=O)CN(Cc3ccc(Cl)cc3)C(=O)[C@@]12C | -2.14%
69 | Cc1nc2ccccc2c(=O)n1-c1ccc(NS(=O)(=O)c2ccc(F)cc2F)cc1 | -10.6%
70 | Oc1ccc(/C=N/N(Cc2ccccc2)c2ccccc2)cc1 | 99.2% (active)
71 | Cc1ccccc1NC(=O)CSc1ccc2nnc(-c3ccccn3)n2n1 | -1.94%
72 | O=[N+]([O-])c1cccc(Nc2c3ccccc3nc3ccccc23)c1 | -6.1%
73 | Cc1nn(C)cc1C(=O)c1ccccc1 | -7.74%
74 | COc1ccc(-c2nn(-c3ccccc3)cc2CN2CCCO2)c(F)c1 | 83.5% (active)
75 | COc1cccc(-c2nc(CS(=O)(=O)CC(=O)NCCc3ccc(OC)c(OC)c3)c(C)o2)c1 | 46.6%
76 | COc1cc(C2C(C(=O)c3ccc(C)o3)=C(O)C(=O)N2CCc2ccccc2)ccc1O (centres undefined) | 51.3%
77 | COc1ccc(C(=O)NC(=S)NC2CCCCC2)cc1 | 3.44%
78 | CCC(=O)c1cc(F)ccc1OCC(=O)Nc1ccc2c(c1)OCCO2 | -1.15%

Row | SMILES | inhibition
79 | O=[N+]([O-])c1ccc(O)c(/C=N/Nc2ccccc2[N+](=O)[O-])c1 | -10.4%
80 | CC(=N\NC(=O)c1cc(Br)ccc1O)/C(=N/O)C(=O)Nc1ccccc1 | 85.8% (active)
81 | CCC(C)NC(=O)c1ccc(NC(=O)CC2SC(N3CCCCC3)=NC2=O)cc1 (centres undefined) | -5.35%
82 | Cc1nc2nc(C)c(CCC(=O)N3CCN(c4ccccc4)CC3)c(C)n2n1 | 92.8% (active)
83 | CSCCC(NC(=O)COc1ccccc1)C(=O)N(C)CC(=O)Nc1ccc(C)cc1 (centres undefined) | -1.79%
84 | Cc1cc(C(=O)OCC(=O)Nc2ccccc2Cl)c(C)o1 | -4%
85 | O=C(CSC1=Nc2ccccc2C2=NC(CC(=O)NCc3ccco3)C(=O)N12)NCc1ccco1 (centres undefined) | 6.97%
86 | Cn1c(Cn2nnc3ccccc32)nnc1SCC(=O)c1ccccc1F | 25.7%
87 | O=C(NCC1(N2CCCCC2)CCCCC1)c1ccc(NS(=O)(=O)c2ccc(F)cc2)cc1 | 7.5%
88 | CCN(CC(=O)Nc1c(F)cccc1F)C(=O)c1ccc(Sc2nncn2C)c([N+](=O)[O-])c1 | -9.3%
89 | O=C(NCc1ccc(Cl)cc1)C(=O)NCC1CCCN1S(=O)(=O)c1cccs1 (centres undefined) | -0.71%
90 | O=C(c1cc(-c2ccc(F)cc2)on1)N1CCN(c2ccc(F)cc2)CC1 | 1.89%
91 | O=C(COC(=O)c1ccc(Br)o1)NC12CC3CC(CC(C3)C1)C2 | -1.81%
92 | COc1ccc(NC(=O)CN(C)C(=O)c2cc(-c3ccc(C)o3)nc3ccccc23)cc1 | -3.77%
93 | O=C(CSc1nc2ccccc2c(=O)n1-c1ccccc1F)N1CCOCC1 | -2.73%
94 | CCN(CC)c1ccc2c(Nc3ccccc3)c(C=O)c(=O)oc2c1 | 1.6%
95 | CN(C)C(=O)COC(=O)c1cccc(S(=O)(=O)N2CC3(C)CC2CC(C)(C)C3)c1 (centres undefined) | -0.802%
96 | CC1(NC(=O)CCS(=O)(=O)c2ccc(Cl)cc2)CCS(=O)(=O)C1 (centres undefined) | -4.01%
97 | Cc1ccccc1NC(=O)NCc1ccco1 | -5.6%
98 | O=C1NN(c2ccccc2)C(=O)/C1=C/c1ccc(-c2cccc(C(=O)O)c2)o1 | 98.7% (active)
99 | COc1cc(/C=N/O)cc(Br)c1OS(=O)(=O)c1ccc(C)cc1 | -15%
100 | OC(COCc1ccco1)CN1CCN(c2ccccc2)CC1 (centres undefined) | 74.6%
101 | CCc1noc(C)c1C(=O)Oc1ccc(N(C)S(=O)(=O)c2ccc(C)c(C)c2)cc1 | 22.1%
102 | C/C(=N\Nc1nc2ccccc2[nH]1)c1cccs1 | 99% (active)
103 | O=C(NCCC1CCCCN1S(=O)(=O)c1ccc(Cl)cc1)C(=O)NCc1ccco1 (centres undefined) | -1.02%
104 | N#Cc1c(-c2ccccc2)nc(SCc2cccc(C(F)(F)F)c2)[nH]c1=O | 86.8% (active)
